Reference: PubChem BioAssay (Tox21)
Inconclusive results are not listed. Entries that show only a call come without a potency. Where a structure was tested more than once in an assay, its records may differ in their call. The source made the active and inactive calls. Unless noted, calls come from the whole dose curve.

Key:
[1] = Nuclear factor erythroid 2-related factor 2/antioxidant responsive element (Nrf2/ARE) small molecule agonists: qHTS cell viability counter screen in human keratinocytes (AID 1919968; active = well fitted curve in the direction sought with a large enough effect in the repeat runs; an effect the other way counts as inactive or inconclusive; note: nearly all actives have a fitted effect of over 55% in size)
Procedure, shortened: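 Measured as CellTiter-Fluor fluorescence, this readout tracks cytotoxicity in the same wells as the ARE-luciferase screen. HaCaT reporter cells (1,500/well) received compounds after a 5 h pre-incubation and were exposed for 23 h.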

[2] = Nuclear factor erythroid 2-related factor 2/antioxidant responsive element (Nrf2/ARE) small molecule agonists: luciferase reporter gene qHTS assay in human keratinocytes (AID 1919969); note: nearly all actives have a fitted effect of over 35% in size
[3] = biological target: Gonadotropin-releasing hormone receptor (Homo sapiens) (UniProt P30968); test: Human gonadotropin-releasing hormone receptor (GnRHR) small molecule agonists, calcium flux assay in GnRHR-HEK293 cells (AID 1920063); note: nearly all actives have a fitted effect of over 35% in size
Gonadotropin-releasing hormone receptor (Homo sapiens), sequence (P30968 whole entry, looked up): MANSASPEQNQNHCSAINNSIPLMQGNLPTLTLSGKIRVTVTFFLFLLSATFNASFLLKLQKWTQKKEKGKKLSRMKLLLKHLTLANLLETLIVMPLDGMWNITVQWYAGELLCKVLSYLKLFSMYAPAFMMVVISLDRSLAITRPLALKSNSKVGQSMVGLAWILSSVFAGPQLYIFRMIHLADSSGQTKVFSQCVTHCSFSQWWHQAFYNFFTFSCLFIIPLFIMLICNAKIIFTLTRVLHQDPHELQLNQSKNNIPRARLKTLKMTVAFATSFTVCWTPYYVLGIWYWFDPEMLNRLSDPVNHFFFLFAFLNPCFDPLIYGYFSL
Procedure, shortened: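 Fluorescence kinetics (480 nm excitation, 540 nm emission; 3 min, 1 s steps) report calcium mobilisation in human GnRHR-HEK293 cells in agonist mode. Dye incubation: 1 h, 37 C.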

[4] = biological target: KiSS-1 receptor (Homo sapiens) (UniProt Q969F8); test: Human kisspeptin (KISS1R) small molecule agonists, calcium flux assay in KISS1R-HEK293 cells (AID 1920064; active = well fitted curve in the direction sought with a large enough effect in the repeat runs; an effect the other way counts as inactive or inconclusive)
KiSS-1 receptor (Homo sapiens), sequence (Q969F8 whole entry, looked up): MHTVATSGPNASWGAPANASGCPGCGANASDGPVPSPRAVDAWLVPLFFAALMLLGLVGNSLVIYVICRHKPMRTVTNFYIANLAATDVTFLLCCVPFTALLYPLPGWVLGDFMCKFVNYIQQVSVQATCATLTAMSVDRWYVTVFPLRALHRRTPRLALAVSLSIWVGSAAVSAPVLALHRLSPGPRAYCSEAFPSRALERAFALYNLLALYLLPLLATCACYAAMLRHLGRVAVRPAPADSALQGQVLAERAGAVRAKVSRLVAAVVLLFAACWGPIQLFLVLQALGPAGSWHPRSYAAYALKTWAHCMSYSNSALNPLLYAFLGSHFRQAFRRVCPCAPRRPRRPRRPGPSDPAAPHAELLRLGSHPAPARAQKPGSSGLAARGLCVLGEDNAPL
Procedure, shortened: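 Measures KISS1R agonism through calcium-sensitive dye fluorescence in stably transfected HEK293 cells, read for 3 min after pin-tool compound delivery; 15-point titrations in triplicate.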

[5] = G protein-coupled receptor (GPCR) small molecule agonists, calcium flux assay: HEK293 wild type cell line counter screen (AID 1920065)
Procedure, shortened: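 Readout: fluorescence at 480 nm excitation/540 nm emission, sampled at 1 s intervals for 3 min. Cells had been cultured 18 h, then dye-loaded 1 h at 37 C before compound or ATP addition.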

[6] = p53 small molecule agonists, cell-based qHTS assay with rat liver microsomes: qHTS cell viability counter screen (AID 1963580); note: nearly all actives have a fitted effect of over 45% in size
Procedure, shortened: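 p53RE-bla HCT-116 cells (4,000/well) rested 5 h at 37 C, then given Tox21 compounds in DMSO with rat liver microsomes (0.5 mg/mL final) plus NADPH (0.5 mg/mL final) for 16 h at 37 C. Viability read by CellTiter-Glo luminescence after 30 min at room temperature.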

[7] = p53 small molecule agonists, cell-based qHTS assay: qHTS cell viability counter screen (AID 1963581); note: nearly all actives have a fitted effect of over 45% in size
Procedure, shortened: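 In the same plates used for the p53 bla reporter, HCT-116 cells given compounds for 16 h at 37 C received CellTiter-Glo; luminescence was recorded 30 min later at room temperature.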

[8] = p53 small molecule agonists, cell-based qHTS assay (AID 1963582; active = well fitted activation curve with a large enough effect in the signal ratio in the repeat runs, not every such curve was filed as active; the % refers to the signal ratio)
Procedure, shortened: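 Compounds are pin-transferred in DMSO onto p53RE-bla cells and incubated 16 h at 37 C. The B/G FRET beta-lactamase substrate is then applied for 2 h at RT and fluorescence recorded.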

[9] = biological target: 5-hydroxytryptamine receptor 2A (Homo sapiens) (UniProt P28223); test: 5-hydroxytryptamine receptor 2A (HTR2A) small molecule antagonists, cell-based qHTS assay (AID 1963586); note: nearly all actives have a fitted effect of over 45% in size
5-hydroxytryptamine receptor 2A (Homo sapiens), sequence (P28223 whole entry, looked up): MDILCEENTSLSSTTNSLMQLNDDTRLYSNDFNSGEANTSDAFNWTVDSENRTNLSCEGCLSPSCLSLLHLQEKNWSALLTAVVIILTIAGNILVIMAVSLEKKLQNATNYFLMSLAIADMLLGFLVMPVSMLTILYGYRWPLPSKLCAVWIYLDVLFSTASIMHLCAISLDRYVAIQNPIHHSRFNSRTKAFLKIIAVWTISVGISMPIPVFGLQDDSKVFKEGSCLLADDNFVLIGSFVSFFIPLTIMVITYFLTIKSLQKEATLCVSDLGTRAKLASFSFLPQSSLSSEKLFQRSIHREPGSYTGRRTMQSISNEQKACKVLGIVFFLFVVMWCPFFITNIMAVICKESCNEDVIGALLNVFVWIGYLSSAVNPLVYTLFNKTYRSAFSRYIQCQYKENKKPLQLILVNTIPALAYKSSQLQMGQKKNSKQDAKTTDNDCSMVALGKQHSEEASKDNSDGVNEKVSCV
Procedure, shortened: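 Antagonist-mode intracellular calcium assay: DOI (4 nM) added after 5 min compound pre-incubation at room temperature to dye-loaded HTR2A-CHO cells. Fluorescence followed for 3 min, sampled every second.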

[10] = biological target: 5-hydroxytryptamine receptor 2A (Homo sapiens) (UniProt P28223); test: 5-hydroxytryptamine receptor 2A (HTR2A) small molecule agonists, cell-based qHTS assay (AID 1963587); note: nearly all actives have a fitted effect of over 30% in size
Procedure, shortened: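 HTR2A-CHO cells, plated 18 h at 37 C/5% CO2, dye-loaded 1 h at 37 C; compounds in DMSO added by pin tool (agonist mode). Intracellular calcium flux read as kinetic fluorescence on FDSS over 2 min at 1 s intervals.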

[11] = biological target: Muscarinic acetylcholine receptor M1 (Homo sapiens) (UniProt P11229); test: Cholinergic receptor muscarinic 1 (CHRM1) small molecule antagonists, cell-based qHTS assay (AID 1963588); note: nearly all actives have a fitted effect of over 40% in size
Muscarinic acetylcholine receptor M1 (Homo sapiens), sequence (P11229 whole entry, looked up): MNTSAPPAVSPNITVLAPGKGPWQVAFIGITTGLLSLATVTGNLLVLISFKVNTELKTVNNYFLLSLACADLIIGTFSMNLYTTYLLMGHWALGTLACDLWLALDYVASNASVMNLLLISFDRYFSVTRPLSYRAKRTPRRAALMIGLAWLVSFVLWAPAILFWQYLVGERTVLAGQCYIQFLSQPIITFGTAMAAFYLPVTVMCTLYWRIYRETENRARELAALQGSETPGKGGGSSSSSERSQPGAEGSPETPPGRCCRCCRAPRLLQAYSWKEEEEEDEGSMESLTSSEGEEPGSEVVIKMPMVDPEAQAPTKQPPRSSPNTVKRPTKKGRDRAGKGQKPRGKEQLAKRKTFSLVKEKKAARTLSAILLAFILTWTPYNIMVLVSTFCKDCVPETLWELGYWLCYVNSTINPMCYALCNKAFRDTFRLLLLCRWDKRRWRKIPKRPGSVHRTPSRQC
Procedure, shortened: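 CHRM1-CHO calcium-flux assay, antagonist mode. Cells were seeded 18 h, dye-loaded 1 h at 37 C and given compound for 5 min at RT, then acetylcholine was added at 50nM. FDSS fluorescence was read 3 min; 15 concentrations, three runs.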

[12] = biological target: Muscarinic acetylcholine receptor M1 (Homo sapiens) (UniProt P11229); test: Cholinergic receptor muscarinic 1 (CHRM1) small molecule agonists, cell-based qHTS assay (AID 1963589); note: nearly all actives have a fitted effect of over 35% in size
Procedure, shortened: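 Each compound was tested at 15 concentrations across three independent runs on dye-loaded CHO cells stably expressing human CHRM1, reading intracellular calcium fluorescence kinetically at 1 sec intervals.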

[13] = cAMP Responsive Elements (CRE) small molecule agonists, cell-based qHTS assay (AID 1963590)
Procedure, shortened: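 Cell line: CRE-bla HEK 293T; medium DMEM/10% dialyzed FBS/0.1 mM NEAA/1 mM pyruvate/25 mM HEPES; 3 h compound exposure; beta-lactamase FRET readout after 2 h substrate loading at RT.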

[14] = cAMP Responsive Elements (CRE) small molecule antagonists, cell-based qHTS assay (AID 1963591; active = well fitted inhibition curve with a large enough effect in the signal ratio in the repeat runs, not every such curve was filed as active; the % refers to the signal ratio)
Procedure, shortened: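 Inhibition of NKH477-driven (0.25 uM final) CRE-beta-lactamase signal in HEK293T cells, 3 h compound exposure at 37 °C, detected by FRET substrate fluorescence.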

[15] = biological target: Beta-2 adrenergic receptor (Homo sapiens) (UniProt P07550); test: Adrenergic beta2 receptor (ADRB2) small molecule antagonists, cell-based qHTS assay (AID 1963592); note: series mostly up to about 92 µM; nearly all actives have a fitted effect of over 50% in size
Beta-2 adrenergic receptor (Homo sapiens), sequence (P07550 whole entry, looked up): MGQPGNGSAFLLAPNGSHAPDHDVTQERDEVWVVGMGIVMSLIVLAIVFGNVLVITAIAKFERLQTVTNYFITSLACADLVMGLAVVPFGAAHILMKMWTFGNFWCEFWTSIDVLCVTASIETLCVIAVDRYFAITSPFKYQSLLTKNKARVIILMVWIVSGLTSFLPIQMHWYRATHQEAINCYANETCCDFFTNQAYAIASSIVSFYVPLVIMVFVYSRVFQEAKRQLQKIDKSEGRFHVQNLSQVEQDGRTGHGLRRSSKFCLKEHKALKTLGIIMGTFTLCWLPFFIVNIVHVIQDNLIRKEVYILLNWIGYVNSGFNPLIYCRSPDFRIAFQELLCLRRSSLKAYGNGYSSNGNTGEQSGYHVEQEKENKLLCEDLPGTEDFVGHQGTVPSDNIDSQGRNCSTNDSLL
Procedure, shortened: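 Cells (CHO, stable ADRB2 overexpression) incubated 18-20hr at 37C; compounds added from DMSO; agonist mix (1nM isoproterenol, 100uM IBMX, 25uM Ro-20-1724) added; 0.5hr RT; d2-cAMP and anti-cAMP-cryptate added; 1hr RT; 665/615 nm read.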

[16] = biological target: D(2) dopamine receptor (Homo sapiens) (UniProt P14416); test: Dopamine D2 receptor (DRD2) small molecule agonists, cell-based qHTS assay (AID 1963594); note: nearly all actives have a fitted effect of over 35% in size
D(2) dopamine receptor (Homo sapiens), sequence (P14416 whole entry, looked up): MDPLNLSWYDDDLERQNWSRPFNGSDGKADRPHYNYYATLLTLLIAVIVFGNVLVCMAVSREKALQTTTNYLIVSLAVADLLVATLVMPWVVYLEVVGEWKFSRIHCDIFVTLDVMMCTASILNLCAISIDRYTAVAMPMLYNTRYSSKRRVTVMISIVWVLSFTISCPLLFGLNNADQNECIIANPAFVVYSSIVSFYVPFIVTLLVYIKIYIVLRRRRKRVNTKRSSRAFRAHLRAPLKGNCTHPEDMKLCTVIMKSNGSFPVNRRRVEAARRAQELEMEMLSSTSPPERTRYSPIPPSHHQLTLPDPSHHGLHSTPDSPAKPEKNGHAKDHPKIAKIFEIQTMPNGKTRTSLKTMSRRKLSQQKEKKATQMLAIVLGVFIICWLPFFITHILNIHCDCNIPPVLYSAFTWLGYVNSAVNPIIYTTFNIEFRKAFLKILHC
Procedure, shortened: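 HEK293 cells stably expressing DRD2 were cultured 24 h at 37 C, then given Ro20-1724 (0.1 mM final) and compounds for 10 min at room temperature. NKH477 (200nM) was then added for 30 min. cAMP was read by HTRF.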

[17] = biological target: D(2) dopamine receptor (Homo sapiens) (UniProt P14416); test: Dopamine D2 receptor (DRD2) small molecule antagonists, cell-based qHTS assay (AID 1963595; active = well fitted inhibition curve with a large enough effect in the signal ratio in the repeat runs, with a control signal flat; the % refers to the signal ratio; note: potency is the fitted concentration of half-maximal effect)
Procedure, shortened: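 Readout: HTRF cAMP, cAMP-d2 competing with cellular cAMP for anti-cAMP cryptate, read after 1 h. Cells: DRD2-HEK293. Conditions: 0.1 mM Ro20-1724, 12 nM quinpirole, 200 nM NKH477, 30 min RT.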

[18] = p53 small molecule agonists, cell-based qHTS assay with human liver microsomes: qHTS cell viability counter screen (AID 1963579); note: nearly all actives have a fitted effect of over 45% in size
Procedure, shortened: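 Seed p53RE-bla cells at 4,000 per well; incubate 5 h at 37 C; add compound, human liver microsomes and NADPH; incubate 16 h at 37 C; add CellTiter-Glo; after 30 min at room temperature, read luminescence.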

[19] = biological target: Beta-2 adrenergic receptor (Homo sapiens) (UniProt P07550); test: Adrenergic beta2 receptor (ADRB2) small molecule agonists, cell-based qHTS assay (AID 1963593);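 note: CHO cells stably overexpressing human ADRB2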
Procedure, shortened: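 CHO cells stably over-expressing ADRB2 were plated overnight at 37C, then dosed with compounds plus a stimulation mix containing 100uM IBMX and 25uM Ro-20-1724 for 0.5hr at room temperature. cAMP was measured by HTRF competition, 1hr.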

[20] = p53 small molecule agonists, cell-based qHTS assay with human liver microsomes (AID 1963577);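 note: p53 response element beta-lactamase reporter cells with liver microsomes plus NADPH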
Procedure, shortened: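 Cells carrying a p53-responsive bla reporter were rested 5 h (37 C, 5% CO2) before compound transfer. Human liver microsomes plus NADPH, 0.5 mg/mL final apiece, supplied metabolism during the 16 h 37 C exposure.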

Row | Structure (SMILES) | Potency [1] | Potency [2] | Potency [3] | Potency [4] | Potency [5] | Potency [6] | Potency [7] | Potency [8] | Potency [9] | Potency [10] | Potency [11] | Potency [12] | Potency [13] | Potency [14] | Potency [15] | Potency [16] | Potency [17] | Potency [18] | Potency [19] | Potency [20]
1 | CC1(C)CC(N)CC(C)(CN)C1 (centres undefined) | inactive | inactive | inactive | inactive | inactive | inactive | inactive | inactive | inactive | inactive | inactive | inactive | inactive | inactive | inactive | inactive | inactive |  |  | 
2 | O=C(O)[C@H](O)[C@@H](O)[C@H](O)[C@H](O)CO | inactive | inactive | inactive | inactive | inactive | inactive | inactive |  |  | inactive | inactive | inactive | inactive | inactive | inactive | inactive | inactive | inactive |  | 
3 | CC(=O)Nc1ccccc1 | inactive | inactive | inactive | inactive | inactive |  | inactive |  | inactive | inactive | inactive | inactive | inactive | inactive | inactive | inactive | inactive | inactive | inactive | 
4 | CCC(C)(C)C(=O)O[C@H]1C[C@@H](C)C=C2C=C[C@H](C)[C@H](CC[C@@H]3C[C@@H](O)CC(=O)O3)[C@H]21 | inactive | inactive | inactive | inactive | inactive | inactive | inactive |  |  |  |  |  | inactive |  | inactive | inactive | 19.3 µM (active) and inactive |  |  | 
5 | c1ccc2cc3ccccc3cc2c1 | inactive | inactive | inactive | inactive | inactive |  | inactive | inactive | inactive | inactive | inactive | inactive | inactive | inactive | inactive | inactive | inactive | inactive | inactive | 
6 | Nc1cc([N+](=O)[O-])ccc1C(=O)O | inactive | inactive | inactive | inactive |  | inactive | inactive | inactive | inactive | inactive | inactive |  | inactive | inactive | inactive | inactive | inactive | inactive |  | inactive
7 | CC(C)(C#N)c1cc(Cn2cncn2)cc(C(C)(C)C#N)c1 | inactive | inactive | inactive | inactive |  | inactive | inactive | inactive |  |  |  |  |  | inactive | inactive | inactive | inactive | inactive | inactive | inactive
8 | C=C(C)CNCC | inactive | inactive | inactive | inactive |  | inactive | inactive | inactive | inactive | inactive | inactive | inactive | inactive | inactive | inactive | inactive | inactive | inactive | inactive | inactive
